The whole screen tested about 200,000 compounds, of which about 3,000 (1.5%) were called active. What follows is part of a selection rich in actives, with near analogues and random picks from the rest. A number with no mark means an inactive call.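 The calls were made as follows: active = inhibition above about 50% when tested at 10 µM (limit read from the data); inactive = the rest.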

Luciferin 4-monooxygenase (Photinus pyralis), sequence (P08659 whole entry, looked up): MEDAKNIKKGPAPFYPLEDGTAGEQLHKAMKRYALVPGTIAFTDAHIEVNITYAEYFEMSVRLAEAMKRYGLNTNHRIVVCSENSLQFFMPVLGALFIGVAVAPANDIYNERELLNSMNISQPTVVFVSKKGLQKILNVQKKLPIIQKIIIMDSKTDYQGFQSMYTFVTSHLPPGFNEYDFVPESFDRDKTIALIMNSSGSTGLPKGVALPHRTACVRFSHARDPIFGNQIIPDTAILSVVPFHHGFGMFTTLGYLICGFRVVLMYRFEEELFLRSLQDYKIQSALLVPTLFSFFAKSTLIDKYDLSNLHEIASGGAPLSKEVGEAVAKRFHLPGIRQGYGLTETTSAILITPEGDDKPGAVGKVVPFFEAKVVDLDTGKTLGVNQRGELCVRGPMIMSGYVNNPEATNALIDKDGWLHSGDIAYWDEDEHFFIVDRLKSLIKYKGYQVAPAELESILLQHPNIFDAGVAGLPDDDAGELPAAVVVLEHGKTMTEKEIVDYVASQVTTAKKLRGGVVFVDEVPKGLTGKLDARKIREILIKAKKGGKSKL

The experiment concerns the target Luciferin 4-monooxygenase (Photinus pyralis) (UniProt P08659). Briefly: firefly luciferase enzyme inhibitors, primary screen, artefact control for luciferase-based inhibitor screens, biochemical, luminescence, ATPLite (AID 1006). The following applies: 10 min, at 10 µM, hits give high values.
For `O=C(CCC(=O)N1CCCC1)Nc1ccc([N+](=O)[O-])cc1`, the inhibition was -1.6%. Regarding `COc1ccc(-n2ncc3c(N4CCCc5ccccc54)ncnc32)cc1`, the inhibition was 54.9% (active). Next, `O=C(CCc1ccccc1)NNC(=O)c1ccc(Br)cc1`: -1.3%; `COc1ccc2[nH]c(=O)c(-c3noc(-c4ccc(F)cc4)n3)cc2c1`: -1.9%. Next, `NC1=NN(c2cccc(C(=O)O)c2)C(=O)C1`: -2.1%. Take `CC(OC(=O)c1ccc2ccccc2n1)C(=O)c1ccccc1` (stereo not drawn): the inhibition was 81.1% (active). Then `CCCN(CCC)CCCNC(=O)CNC(=O)c1nn(-c2ccc(OC)cc2)c(=O)c2ccccc12`, with -0.3%; and `CCOC(=O)c1sc(NC(=O)CSc2n[nH]c(CC)n2)nc1C`, with -4.3%; and `CN(C)CCCn1c(SCCN2C(=O)c3ccccc3C2=O)nc2ccccc2c1=O`, with -5.8%. Then `S=c1[nH]nc(/C=C/c2ccccc2)o1`, with 7.5%; and `COc1ccc(-c2noc(-c3cccc(OC)c3OC)n2)cc1OC`, with 48.7%; and `O=C(Nc1ccc2c(c1)OCCO2)c1ccc(Cl)c(S(=O)(=O)N2CCCCC2)c1`, with 0.9%.

With `CN(C(=O)c1ccccn1)c1nnc(-c2ccccn2)s1`, the inhibition was 55.5% (active). Then `COc1ccccc1C(=O)Nn1c(-c2cccs2)nc2ccccc2c1=O`, with -0.5%; and `Cc1[nH]n(-c2ccccc2)c(=O)c1/C=N/NC(=O)c1ccoc1C`, with 20.6%; and `COc1cc2c(C(=O)N3CCN(C)CC3)c(CSc3ccccc3)n(C)c2cc1Br`, with -9.2%. Turning to `O=C(CSc1ccc2nnc(-c3ccccc3)n2n1)N1CCCc2ccccc21`, the inhibition is 4.5%. With `N#Cc1ccc(N2Cc3ccccc3/C2=N/C(=O)Nc2ccc(Cl)cc2)cc1`, the inhibition was -4.6%.

On to `CC(C)C(NC(=O)C1CCC(C(C)(C)C)CC1)C(=O)NCCCN1CCCCC1` (stereo not drawn), for which the inhibition is -3%. Consider `COc1ccc(-c2cc(C(=O)n3cnc4ccccc43)c3ccccc3n2)cc1`, for which the inhibition was 36.7%. Then `S=C(c1ccc(-c2ccccc2)o1)N1CCCCC1`, with 83.4% (active); and `COc1ccc(N2C(=O)/C(=C\c3ccco3)N=C2SCC(N)=O)cc1Cl`, with -5.8%. Next, `CCOc1ccc(/C=N/Nc2nncc(-c3ccccc3)n2)cc1OC`: 9.9%. Then `O=C(OC1CCOC1=O)c1cccc(S(=O)(=O)Nc2ccc(F)cc2)c1` (stereo not drawn), with -4.8%; and `Cc1cccc(NC(=O)/C=C/c2ccc3c(c2)OCO3)n1`, with 89.3% (active). For `Cn1c(=NC(=O)c2ccco2)sc2cccc(F)c21`, the inhibition is 59.7% (active).

Take `Cc1ccc(-c2nc3ccccc3[nH]2)cc1NC(=O)c1sc2ccccc2c1Cl`: the inhibition was -3%. As to `CSc1cc(C)[nH]c(=O)n1`, the inhibition is 0.8%. Next, `Cc1cc2ccccn2c1C(=O)c1cccc(S(=O)(=O)N2CCOCC2)c1`: 4.2%. `COc1cccc(C(=O)Nc2cc3c(cc2Br)OCCCO3)c1`: the inhibition was 64.3% (active). Then `CN1C(=O)/C(=C\c2cc(Br)cs2)c2ccccc21`, with 32.4%. Next, `CCOC(=O)C(C)Sc1nc2ccccc2c(=O)n1CC1CCCCC1` (stereo not drawn): 1.4%; `Cc1cccc(C(=O)c2cccc(C)c2)c1`: -6.1%; `COc1ccc(/C=C/C(=O)Nc2ccc(C34CC5CC(CC(O)(C5)C3)C4)cc2)cc1OC`: 57.2% (active).

Take `O=C(NNc1ncnc2c1cnn2-c1ccccc1)c1ccco1`: the inhibition was 6%. Next, `O=C(Oc1cccc(NC2=NS(=O)(=O)c3ccccc32)c1)c1ccncc1`: -2.8%; `Cc1cc(C2=NNC(=Nc3ccc(S(=O)(=O)N4CCOCC4)cc3)SC2)c(C)n1CC1CCCO1` (stereo not drawn): -3%. Next, `O=C(NCC(O)c1ccc([N+](=O)[O-])cc1)C1CCCCC1` (stereo not drawn): -2.2%. In the case of `CC(C)C1Nc2c(C(=O)O)cccc2C(Nc2ccccc2C(=O)O)C1(C)C` (stereo not drawn), the inhibition was 0.1%. Next, `Cc1ccccc1-n1nc(C)c2c1N=C1C(Cl)=CC(Cl)=CN1C2c1ccc(C(=O)O)cc1` (stereo not drawn): -0.1%. For the compound `COc1ccc(C=Nc2cccc3ncccc23)cc1`, the inhibition was -0.8%. Next, `CCc1ccc(OCC(=O)OCC(=O)c2c(N)n(C)c(=O)n(C)c2=O)cc1`: -11.1%; `Cc1ccc(OC(=O)c2cc3ccccc3o2)cc1`: 73.3% (active).

As for `N/C(=N\OC(=O)Cc1ccc([N+](=O)[O-])cc1)c1ccccn1`, the inhibition was 9.6%. On to `O=C(c1cncc(Br)c1)N1CCN(c2ccc([N+](=O)[O-])cc2)CC1`, for which the inhibition is -0.9%. Next, `COc1ccc(N2CCN(C(=O)CSc3nc4cc(OC)c(OC)cc4cc3C#N)CC2)cc1`: -6.5%; `CCC(C)(C)c1ccc(OCC(=O)N(C)C)c(C(C)(C)CC)c1`: -6.6%; `CN1CCN(C(=O)CCc2nc(-c3ccc(Cl)cc3)no2)CC1`: -4.7%. Next, `COc1cccc(CC2(CO)CCCN(Cc3nc(-c4cccs4)oc3C)C2)c1` (stereo not drawn): -8.7%. Then `CCOC(=O)CSc1nnc(-c2ccncc2)o1`, with 0.6%. On to `Cc1cc(/C=C2/NC(=O)NC2=O)c(C)n1-c1cccnc1`, for which the inhibition was 56.5% (active).

In the case of `CCCCN(CC)CCCNC(=O)c1ccc(CSc2nc3ccncc3[nH]2)cc1`, the inhibition is 37.9%. Then `O=C(CN1CCc2ccccc21)NC(c1ccccc1)c1ccccc1`, with -10.6%. Take `CC(=O)N1CCN(CC(=O)Nc2ccc(SC(F)F)cc2)CC1`: the inhibition was -4.2%. Then `CCc1ccc2nc3sc(C(=O)Nc4nnc(CC)s4)c(N)c3cc2c1`, with 51.9% (active); and `C=CCN(c1ccc(C(=O)Nc2cc(C)cc(C)c2)cc1)S(C)(=O)=O`, with -2.7%; and `N/C(=N\OC(=O)c1cc(-c2ccccc2)nc2ccccc12)c1ccncc1`, with 1.6%. With `Cn1cc(CCC(=O)N2CCCC(C(=O)c3ccc(C(C)(C)C)cc3)C2)cn1` (stereo not drawn), the inhibition is 1.3%. Then `Cc1noc(C)c1/C=N/Nc1ccc2ccccc2n1`, with 13.4%; and `CCc1ccc2oc(-c3ccc(N)cc3)nc2c1`, with 80.7% (active); and `O=C(Nc1ccc2nccnc2c1)c1ccco1`, with 13%. Next, `COc1ccc(C(=O)COC(=O)c2ccc3ccccc3n2)cc1`: 19.4%; `CNC(=O)NC(=O)C(OC(=O)c1cccc(S(=O)(=O)N2CCCCC2)c1)c1ccccc1` (stereo not drawn): -3.2%.
